Data published in PubChem BioAssay.
A number with no mark means an inactive call. The source made the active and inactive calls.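 How the source made its calls, unless noted: active means luciferase signal above three times the same-plate solvent-only control wells; inactive means the rest.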

Columns and labels:
[1] = biological target: Mitogen-activated protein kinase 7 (Homo sapiens) (UniProt Q13164); test: Gal4-ERK5 driven luciferase induction – cell-based, HTS, primary screen (AID 1508626); conditions: HeLa Gal4-ERK5 transactivation, 18 h, at 5 µM, hits give high values;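 further: luciferase driven by Gal4-ERK5 fusion binding five Gal4 sites before minimal TATA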
Sequence of Mitogen-activated protein kinase 7 (Homo sapiens) (Q13164 whole entry, looked up, the tested form may be a part): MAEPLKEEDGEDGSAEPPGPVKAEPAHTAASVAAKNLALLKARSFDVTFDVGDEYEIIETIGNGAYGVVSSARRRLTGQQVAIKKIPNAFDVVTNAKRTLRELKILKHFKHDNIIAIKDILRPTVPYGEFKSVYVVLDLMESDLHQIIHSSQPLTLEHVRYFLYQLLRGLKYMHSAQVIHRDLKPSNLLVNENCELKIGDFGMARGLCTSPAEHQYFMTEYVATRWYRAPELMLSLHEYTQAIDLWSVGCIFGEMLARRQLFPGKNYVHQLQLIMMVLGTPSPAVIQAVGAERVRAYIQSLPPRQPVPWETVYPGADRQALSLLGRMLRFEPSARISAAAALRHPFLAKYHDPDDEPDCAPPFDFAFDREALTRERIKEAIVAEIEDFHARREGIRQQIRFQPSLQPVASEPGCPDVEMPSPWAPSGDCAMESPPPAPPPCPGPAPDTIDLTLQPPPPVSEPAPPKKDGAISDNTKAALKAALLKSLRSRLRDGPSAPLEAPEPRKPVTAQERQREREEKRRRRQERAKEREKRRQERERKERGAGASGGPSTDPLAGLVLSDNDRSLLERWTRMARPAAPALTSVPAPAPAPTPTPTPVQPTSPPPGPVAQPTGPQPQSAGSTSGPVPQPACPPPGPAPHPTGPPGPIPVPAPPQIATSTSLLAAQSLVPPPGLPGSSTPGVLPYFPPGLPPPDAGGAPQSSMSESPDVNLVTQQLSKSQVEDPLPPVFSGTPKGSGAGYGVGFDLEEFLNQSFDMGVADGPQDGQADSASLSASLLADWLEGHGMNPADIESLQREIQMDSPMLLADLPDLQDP

[2] = biological target: NAD(+) hydrolase SARM1 (Homo sapiens) (UniProt Q6SZW1); test: blocking NAD cleavage by SARM1 SAM-TIR – cell lysate, NAD-Glo luminescence (AID 1508614;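 active means compound whose remaining NAD level is above about 45 nM, limit read from the data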;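 further: higher remaining NAD means stronger inhibition of SARM1 NADase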); conditions: SAM-TIR HEK293T lysate NADase, at 1 µM, hits give high values
Sequence of NAD(+) hydrolase SARM1 (Homo sapiens) (Q6SZW1 whole entry, looked up): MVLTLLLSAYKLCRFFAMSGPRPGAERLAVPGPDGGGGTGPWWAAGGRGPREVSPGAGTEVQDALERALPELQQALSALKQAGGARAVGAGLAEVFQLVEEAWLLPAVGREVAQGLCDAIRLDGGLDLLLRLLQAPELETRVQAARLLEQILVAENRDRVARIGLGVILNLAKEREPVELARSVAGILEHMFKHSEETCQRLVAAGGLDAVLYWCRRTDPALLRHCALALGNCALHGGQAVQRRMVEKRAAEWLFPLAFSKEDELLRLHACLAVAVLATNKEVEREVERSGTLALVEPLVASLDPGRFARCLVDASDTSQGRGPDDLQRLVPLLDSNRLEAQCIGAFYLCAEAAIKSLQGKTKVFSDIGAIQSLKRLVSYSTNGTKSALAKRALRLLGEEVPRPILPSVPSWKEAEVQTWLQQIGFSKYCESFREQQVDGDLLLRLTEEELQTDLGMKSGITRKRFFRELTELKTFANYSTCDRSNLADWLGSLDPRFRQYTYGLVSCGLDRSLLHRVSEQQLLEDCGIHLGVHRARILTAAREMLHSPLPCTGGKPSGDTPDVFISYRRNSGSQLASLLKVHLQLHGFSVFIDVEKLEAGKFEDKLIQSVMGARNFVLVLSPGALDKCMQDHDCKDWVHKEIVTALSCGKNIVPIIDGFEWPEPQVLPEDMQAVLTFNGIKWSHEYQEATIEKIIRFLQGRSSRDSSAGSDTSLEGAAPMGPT

| SMILES | luciferase signal [1] | remaining NAD [2] [nM] |
| --- | --- | --- |
| CO/N=C(/C(=O)N[C@@H]1C(=O)N2C(C(=O)OCOC(=O)C(C)(C)C)=C(/C=C\c3scnc3C)CS[C@H]12)c1csc(N)n1 | 132 AU |  |
| CN[C@@H]1[C@@H](O)[C@@H](O[C@@H]2[C@@H](O)[C@H](O[C@H]3OC(CN)=CC[C@H]3N)[C@@H](N)C[C@H]2N)OC[C@]1(C)O | 48 AU | 10 |
| CC1(C)S[C@@H]2[C@H](NC(=O)[C@H](C(=O)O)c3ccsc3)C(=O)N2[C@H]1C(=O)O | 44 AU | 10 |
| CN[C@@H]1[C@H](O[C@H]2[C@H](O[C@H]3[C@H](O)[C@@H](O)[C@H](N=C(N)N)[C@@H](O)[C@@H]3N=C(N)N)O[C@@H](C)[C@]2(O)C=O)O[C@@H](CO)[C@H](O)[C@H]1O | 80 AU | 10 |
| CO[C@@H]1[C@@H](O[C@@H]2O[C@H](C)[C@@H](O[C@H]3C[C@@](C)(O)[C@@H](O)[C@H](C)O3)[C@H](N(C)C)[C@H]2O)[C@@H](CC=O)C[C@@H](C)[C@@H](O[C@H]2CC[C@H](N(C)C)[C@@H](C)O2)/C=C/C=C/C[C@@H](C)OC(=O)C[C@H]1O | 216 AU | 10 |
| CC1(C)S[C@@H]2[C@H](N3C(=O)[C@@H](c4ccccc4)NC3(C)C)C(=O)N2[C@H]1C(=O)O | 40 AU | 10 |
| C/C=C(/C)C(=O)O[C@H]1[C@H](OC(C)=O)[C@]2(CO)[C@H](O)C[C@]3(C)C(=CC[C@@H]4[C@@]5(C)CC[C@H](O[C@@H]6O[C@H](C(=O)O)[C@@H](O[C@@H]7O[C@H](CO)[C@@H](O)[C@H](O)[C@H]7O)[C@H](O)[C@H]6O[C@@H]6O[C@H](CO)[C@@H](O)[C@H](O)[C@H]6O)[C@](C)(CO)[C@@H]5CC[C@]43C)[C@@H]2CC1(C)C | 276 AU |  |
| C[C@@H]1C\C=C/C=C/C=C/C=C/[C@H](O[C@@H]2O[C@H](C)[C@@H](O)[C@H](N)[C@@H]2O)C[C@@H]2O[C@](O)(C[C@@H](O)C[C@@H]3O[C@@H]3/C=C\C(=O)O1)C[C@H](O)[C@H]2C(=O)O | 292 AU | 10 |
| Cn1nnnc1SCC1=C(C(=O)O)N2C(=O)[C@@H](NC(=O)[C@H](OC=O)c3ccccc3)[C@H]2SC1 | 16 AU | 10 |
| CCN[C@@H]1C[C@H](N)[C@@H](O[C@H]2OC(CN)=CC[C@H]2N)[C@H](O)[C@H]1O[C@H]1OC[C@](C)(O)[C@H](NC)[C@H]1O | 56 AU | 10 |
| CC(C)=CCC[C@@H](C)[C@@H]1CC[C@]2(C)C3=C(CC[C@@]12C)[C@@]1(C)CC[C@H](O)C(C)(C)[C@@H]1CC3 | 68 AU |  |
| C[C@@H]1O[C@@H]1P(=O)(O)O | 76 AU | 10 |
| CC(=O)O[C@@H]1C=C[C@@]2(C)C(C[C@@H](OC(C)=O)[C@@]3(C)C4=CC(=O)O[C@@H](c5ccoc5)[C@]4(C)CCC23)C1(C)C (some centres undefined) | 20 AU |  |
| CC(C)c1c(O)ccc2c1CCC1[C@@](C)(CO)CCC[C@]21C (some centres undefined) | 112 AU |  |
| CC(=O)O[C@H]1CC[C@]2(C)C3=C(CC[C@H]2C1(C)C)[C@@]1(C)CC[C@@H]([C@H](C)CCC=C(C)C)[C@]1(C)CC3 | 28 AU |  |
| CC(=O)[C@@]12O[C@](C)(c3ccccc3)O[C@@H]1C[C@H]1[C@@H]3CCC4=CC(=O)CC[C@]4(C)[C@H]3CC[C@@]12C | 76 AU | 10 |
| C=CCCCCCCCCCCCC(O)CC(O)COC(C)=O (centres undefined) | 48 AU |  |

| SMILES | luciferase signal [1] | remaining NAD [2] [nM] |
| --- | --- | --- |
| CC(C)(O)[C@@H]1CC[C@](C)([C@H]2[C@@H](O)C[C@@]3(C)[C@@H]4C[C@H](O[C@@H]5O[C@H](CO)[C@@H](O)[C@H](O)[C@H]5O)[C@H]5C(C)(C)[C@@H](O[C@@H]6OC[C@@H](O)[C@H](O)[C@H]6O)CC[C@@]56C[C@@]46CC[C@]23C)O1 | 52 AU |  |
| CO[C@H]1C[C@@H]2CC[C@@H](C)[C@@](O)(O2)C(=O)C(=O)N2CCCC[C@H]2C(=O)O[C@H]([C@H](C)C[C@@H]2CC[C@@H](O)[C@H](OC)C2)CC(=O)[C@H](C)/C=C(\C)[C@@H](O)[C@@H](OC)C(=O)[C@H](C)C[C@H](C)\C=C/C=C/C=C/1C | 64 AU | 10 |
| CC(C)CCC[C@@H](C)[C@H]1CC[C@H]2[C@@H]3C=CC4=CC(=O)CC[C@]4(C)[C@H]3CC[C@]12C | 44 AU |  |
| C[C@]12CC[C@@H]3c4ccc(OC(=O)c5ccccc5)cc4CC[C@H]3[C@@H]1CC[C@@H]2O | 56 AU | 10 |
| OC[C@@H](O)C(O)[C@@H](O)CO (some centres undefined) | 88 AU |  |
| CC(C)CCC[C@@H](C)[C@H]1CC[C@H]2[C@@H]3CC[C@H]4C[C@H](O)CC[C@]4(C)[C@H]3CC[C@]12C | 140 AU |  |
| CO/N=C1\C[C@]2(C[C@@H]3C[C@@H](C/C=C(\C)C[C@@H](C)/C=C/C=C4\CO[C@@H]5[C@H](O)C(C)=C[C@@H](C(=O)O3)[C@]45O)O2)O[C@H](/C(C)=C/C(C)C)[C@H]1C | 40 AU |  |
| COc1ccc(/C=C/C(=O)c2ccc(O)cc2O)cc1OC | 60 AU |  |
| CC(=O)[C@H]1CC[C@H]2[C@@H]3CC=C4C[C@@H](OC(=O)CCC(=O)O)CC[C@]4(C)[C@H]3CC[C@]12C | 52 AU | 10 |
| C[C@]12C=CC(=O)C=C1CC[C@@H]1[C@@H]2[C@@H](O)C[C@@]2(C)[C@H]1CC[C@]2(O)C(=O)COP(=O)(O)O | 96 AU | 10 |
| CC(=O)O[C@H]1CC[C@]2(C)[C@H]3CC=C4[C@@H]5CC(C)(C)CC[C@]5(C)CC[C@@]4(C)[C@]3(C)CC[C@H]2C1(C)C | 64 AU |  |
| CC1=C2[C@H](/C=C(\C)C(=O)O)CC[C@@H](C)[C@H]2CC1 | 68 AU |  |
| CC(=O)[C@H]1CC[C@H]2[C@@H]3CCC4=CC(=O)CC[C@]4(C)[C@H]3C(OC(=O)CCC(=O)O)C[C@]12C (some centres undefined) | 60 AU |  |
| C[C@H]1C[C@@H]2[C@H]([C@@H](O)C[C@@]3(C)[C@H]2CC[C@]3(O)C(=O)COC(=O)CCC(=O)O)[C@@]2(C)C=CC(=O)C=C12 | 72 AU | 10 |
| C=CCCCCCCCCCCCC(O)CC(O)CO (centres undefined) | 220 AU (active) |  |
| CC1C(=O)OC2CC34C5CC(C(C)(C)C)C36C(OC(=O)C6O)OC4(C(=O)O5)C21O (centres undefined) | 36 AU |  |
| CC(C)CCC[C@@H](C)[C@H]1CC[C@H]2[C@@H]3C(=O)C=C4C[C@@H](O)CC[C@]4(C)[C@H]3CC[C@]12C | 80 AU |  |
